Assay outcomes from PubChem.
Hits are enriched below; roughly 4.3% of the tested compounds scored in any of these assays.
esBAF inh = SWI/SNF esBAF complex inhibition; mouse ES cells, Bmi1-luciferase knock-in reporter, 24 h; 100% = twice the neutral-well signal; reporter increase, % at 12.5 µM; 2% of 350,000 active; AID 602393; in the data active means activation above about 40%; inconclusive means no clear call, values can overlap the other calls;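 further: 0% = median of the plate's neutral control wells and 100% = double that signal; a rise in the Bmi1 reporter signal indicates esBAF inhibition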
SMARCA2 activ = increases SMARCA2 function in MMTV reporter cells | activation, % at 9.1 µM | 1% of 370,000 active | MG213 cells, MMTV-luciferase reporter, dexamethasone, overnight; in the data active means activation above about 7.8%;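 further: 0% = vehicle wells and 100% = reference activator wells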
HSF1 inhib = HSF1 inhibition; NIH3T3-HGL HSE-luciferase, MG132-induced, luminescence 8 h; hits give low values; 0.77% of 300,000 active; activity change, negative = inhibition, % at 7.5 µM (by protocol);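 active means more than half of replicate wells show activity change below -50%, luminescence cut by over half; inconclusive means some wells, but at most half, below -50%; inactive means no replicate well below -50%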;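 further: luciferase reports HSF-1 transcriptional activity via heat shock element; 0% = median of DMSO wells and -100% = zero luminescence signal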
HSF1 activator = increases HSF-1 driven luciferase reporter signal | 1.7% of 300,000 active | activation, % at 9 µM | NIH3T3-HGL HSF-1 luciferase reporter, MG132, 8 h; 100% = twice DMSO control signal;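 active means mean replicate activation of at least 50% with a set share of replicates each reaching 50%; inconclusive means only one of those two conditions met; inactive means mean below 50% and too few replicates reaching it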;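 further: 0% = median of the neutral control wells and 100% = twice that signal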
Wnt act = activators of Wnt/beta-catenin signaling; Wnt/beta-catenin reporter cell assay, activator, plate reader; activation, % at 9.35 µM; 1.2% of 300,000 active; AID 743398; in the data active means activation above about 30%, passing the limit was not always enough; inconclusive means no clear call, values can overlap the other calls;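 further: 0% = neutral control wells and 100% = positive control wells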
MITF TRPM1 HTS = increases MITF-driven TRPM1 promoter luciferase signal | SK-MEL-5 TRPM1-promoter luciferase, 24 h; % of positive control, neutral wells = 0 | activation, % at 12.5 µM | 0.75% of 300,000 active | AID 588334;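 active means mean activation of at least 80% with every replicate also reaching 80%; inconclusive means mean reaches 80% but some replicate falls short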;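 further: 0% = neutral control wells and 100% = parthenolide positive control wells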
SMARCA2 conf = confirmation of SMARCA2 (BRM) function activators. shares compounds with SMARCA2 activ. activation, % at 9.1 µM. MG213 cells, MMTV-luciferase with dexamethasone, luminescence, overnight; MG213 cells expressing E1A, Rb sequestered; DMSO wells 0%, reference activator 100%. 30% of 3,500 active;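 active means activation above its plate's cutoff, the mean activation of tested wells plus 3 SD, cut at about 7.9% in these data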
VP16 Luc act = counter-screen for SMARCA2 activators: GAL4-VP16 luciferase reporter activation; shares compounds with SMARCA2 activ; HEK293 GAL4-VP16 pG5luc reporter, luciferase luminescence; scaled: DMSO wells 0%, SAHA wells 100%; activation, % at 9.1 µM; 41% of 3,500 active; AID 686939;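 active means activation above the solvent-only control well mean plus 3 SD, averaged across control plates, cut at about 5.2% in these data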
Numbers without * were called inactive; ? = inconclusive; nt = no result given.

SMILES | esBAF inh | SMARCA2 activ | HSF1 inhib | HSF1 activator | Wnt act | MITF TRPM1 HTS | SMARCA2 conf | VP16 Luc act
CN(C)CCNC(=O)c1cccc2[nH]c(-c3ccncc3)nc12 | nt | 5.3 | nt | nt | -2.2 | nt | nt | nt
O=C1Nc2ccccc2C1(c1ccccc1)c1ccccc1 | 5.3 | 11.2* | 2.9 | 11.6 | nt | nt | 3.3 | -2.0
COc1ccc(C(=O)Nc2nnc(-c3ccc(F)cc3)s2)c(OC)c1 | 4.1 | -0.1 | -8.7 | 24.5 | -1.9 | -0.9 | nt | nt
CCOCCCNC(=O)C(c1ccccc1)N(Cc1cccs1)C(=O)CNC(=O)c1ccccc1 (stereo unspecified) | -1.1 | 8.7* | 0.2 | -9.3 | -2.5 | 4.8 | -2.7 | 0.6
CNC[C@@H]1Oc2ccc(NC(=O)CCC(F)(F)F)cc2CC(=O)N([C@H](C)CO)C[C@H]1C | 0.2 | nt | nt | nt | nt | nt | nt | nt
O=C(c1noc2c1CCc1ccccc1-2)N1CCCc2ccccc21 | nt | 1.5 | 1.5 | 30.6 | nt | 22.5 | nt | nt
COc1ccc(C(=O)Nc2cc(C(C)=O)c(/C=C/N(C)C)oc2=O)cc1 | 0.5 | 1.1 | 10.2 | 30.5 | 5.3 | 13.0 | nt | nt
CCc1ccccc1-n1ncc(C(=O)Nc2ccc(OC)cc2)c1C | 25.0 | 8.0* | nt | nt | 17.8 | 75.4 | 4.8 | 12.4*
Nc1nc(-c2ccccc2)c(-c2ccccc2)o1 | nt | -3.2 | -3.2 | -8.5 | 2.5 | nt | nt | nt
CO[C@H]1CN(C)C(=O)c2ccc(NS(C)(=O)=O)cc2OC[C@@H](C)N(C)C[C@@H]1C | -1.5 | nt | nt | nt | nt | nt | nt | nt
CCOC(=O)c1c(NC(=O)COC(=O)CCCOc2ccc(OC)cc2)sc(C(=O)N(C)C)c1C | -6.2 | 8.3* | nt | nt | -4.9 | -2.1 | -0.8 | 0.5
O=c1cc2[nH]c3ccccc3c(=O)n2nc1-c1ccccc1 | 9.1 | 8.7* | 15.1 | 13.4 | nt | 42.9 | 9.5* | 6.2*
Cc1ccc(/C=C(\C#N)c2nc3ccccc3[nH]2)s1 | 98.5* | 10.4* | 30.4 | ? | nt | 49.7 | 18.9* | 10.8*
COc1ccc(C2C(C#N)=C(N)N(c3cccnc3)C3=C2C(=O)CC(C)(C)C3)cc1OC (stereo unspecified) | nt | 9.2* | 0.0 | -8.6 | -0.9 | -3.8 | 1.3 | 1.9
CCCOc1cccc(/C=N/NC(=O)c2csc(C)c2C)c1 | 21.2 | 12.7* | 12.0 | -14.7 | -2.1 | 27.9 | 1.7 | 2.1
CN(C)CC(=O)Nc1ccc2c(c1)[C@H]1C[C@@H](CC(=O)NCc3ccc(-c4ccccc4)cc3)O[C@@H](CO)[C@H]1O2 | 4.2 | nt | nt | nt | nt | nt | nt | nt
Cc1ccc(NC(=O)N2CCc3ccccc3C2)cc1 | 46.2* | 8.9* | 7.0 | 17.8 | nt | ? | 4.9 | 8.5*
C[C@@H]1CN([C@H](C)CO)C(=O)c2cc(NS(C)(=O)=O)ccc2O[C@@H](C)CCCCO[C@H]1CN(C)Cc1ccc(C(=O)O)cc1 | -1.1 | nt | nt | nt | nt | nt | nt | nt
CCC(=O)NC(=S)Nc1cccc(NC(=O)c2ccc(Cl)cc2Cl)c1 | 3.5 | 1.9 | -1.8 | 0.7 | nt | -5.9 | nt | nt
Cc1csc(NC(=O)CSc2ccccc2F)n1 | nt | 8.4* | 13.3 | 13.0 | 0.8 | 43.0 | 2.1 | 4.2
O=C(OCCc1ccccn1)c1cccc([N+](=O)[O-])c1 | 18.4 | 8.2* | nt | nt | -3.3 | 0.9 | 2.9 | 2.6
CC(Oc1ccc(Br)cc1)C(=O)O/N=C(\N)c1ccncc1 (stereo unspecified) | 2.9 | 12.4* | 17.0 | 26.2 | -1.4 | -0.2 | -4.4 | -0.1
CCCN1[C@H](C(=O)NCC)[C@@H](CO)[C@@H]2Cn3c(ccc(-c4ccc(C(=O)N(C)C)cc4)c3=O)[C@@H]21 | -3.3 | nt | nt | nt | nt | nt | nt | nt
C[C@@H]1CN([C@H](C)CO)C(=O)c2cc(N(C)C)ccc2O[C@@H](C)CCCCO[C@H]1CN(C)C(=O)CCC(F)(F)F | 2.2 | nt | nt | nt | nt | nt | nt | nt
CN(C)CCN1C(=O)c2cccc3cc([N+](=O)[O-])cc(c23)C1=O | nt | 15.3* | nt | nt | -16.6 | nt | 10.7* | 7.2*
SMILES | esBAF inh | SMARCA2 activ | HSF1 inhib | HSF1 activator | Wnt act | MITF TRPM1 HTS | SMARCA2 conf | VP16 Luc act
CCN1[C@@H]2Cn3c(ccc(-c4ccccc4OC)c3=O)[C@H]1[C@@H](C(=O)N1CCOCC1)[C@@H]2CO | 1.4 | nt | nt | nt | nt | nt | nt | nt
Cn1c2ccccc2c(=O)c2ccc(C#Cc3ccccn3)cc21 | nt | 2.2 | 7.9 | 6.1 | -0.6 | nt | nt | nt
Cc1ccsc1/C=N/NC(=O)c1sccc1C | 11.6 | 10.8* | 31.1 | 63.8* | -3.6 | 11.1 | 12.0* | 11.0*
Cc1ccc(C(=O)N/N=C2\CC3CC=CC23)c(C)c1 (stereo unspecified) | nt | 8.1* | 14.1 | 4.3 | 4.6 | 6.6 | -3.9 | -0.4
CC(C)C(Cl)=NOC(=O)Nc1ccc(F)cc1 | nt | 43.5* | nt | nt | -4.0 | nt | -15.0 | 1.7
NNC(=O)c1nnsc1-c1csnn1 | nt | 9.1* | nt | nt | -2.3 | 0.9 | -1.4 | 0.0
N#Cc1c(/N=C/c2ccco2)sc2c1CCCCC2 | -1.1 | 0.1 | 0.1 | -5.1 | -4.8 | 2.9 | nt | nt
C[C@@H]1CN([C@@H](C)CO)C(=O)Cc2cc(NC(=O)c3ccncc3)ccc2O[C@H]1CN(C)Cc1ccc(Oc2ccccc2)cc1 | 0.4 | nt | nt | nt | nt | nt | nt | nt
